This is a sample that favours compounds with a hit; in the whole collection about 5.2% have one here.
SMARCA2 act – SMARCA2 (BRM) function activators, primary screen, cell-based, luminescence, high throughput. MG213 cells, MMTV-luciferase reporter, dexamethasone, overnight. activation, % at 9.1 µM. 1% of 370,000 active. AID 652017, 2013; in the data active = activation above about 7.8%;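 note: 0% = vehicle wells and 100% = reference activator wells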
NadD block – inhibitors of S. aureus NadD, primary screen, biochemical, colorimetric, uHTS | Nicotinate-nucleotide adenylyltransferase NadD (Staphylococcus aureus N315) | purified NadD enzyme, colorimetric absorbance read-out | inhibition, % at 20 µM | 0.78% of 360,000 active | AID 602399, 2012; in the data active = inhibition above about 26%
SKN-1 block – suppressors of acrylamide-induced Pgst-4::GFP reporter in worms, primary screen, SKN-1 inhibitor project, whole organism, uHTS, GFP/RFP fluorescence ratio, strain VP596. 0.49% of 360,000 active. C. elegans VP596 Pgst-4::GFP/RFP ratio, 24 h. inhibition, % at 21.8 µM. AID 624304, 2012;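 active = interference check ratio from 0.5 to 1.5 plus GFP to RFP signal ratio inhibition reaching or exceeding a fixed threshold, cut at about 30% in these data, passing the limit was not always enough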
GRIN3A LBD mod – binders of NR3A ligand-binding domain, primary screen, biophysical, differential scanning fluorimetry, uHTS; Glutamate receptor ionotropic, NMDA 3A (GRIN3A) ligand-binding domain; NR3A LBD differential scanning fluorimetry, Tm shift; 0% = protein alone, 100% = glycine-bound protein; Tm shift relative to glycine control, % at 25 µM; 2.5% of 340,000 active; AID 1259313, 2017;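 active = melting temperature shift of at least 10% of the positive control shift, at one fixed dose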
esBAF inh – Bmi1 luciferase reporter increase in mESCs, primary screen, esBAF inhibitor project, mouse ES cells, Bmi1 luciferase knock-in, single point. 24 h; 100% = twice the neutral-well signal. reporter increase, % at 12.5 µM. 2% of 350,000 active; in the data active = activation above about 40%;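 note: 0% = median of the plate's neutral control wells and 100% = double that signal; a rise in the Bmi1 reporter signal indicates esBAF inhibition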
Vif imaging – HIV Vif self-association inhibitors, primary screen, imaging, HEK293T, single point. HEK293T cells, Vif self-association by quenched fluorescence, 24 h. inhibition, % at 7.49 µM. 0.35% of 340,000 active. AID 602346, 2012; in the data active = inhibition above about 50%, passing the limit was not always enough
* marks the source's active call; other numbers are inactive results; ? = inconclusive; . = no result shown; ! = not confirmed by another sample.

SMILES	SMARCA2 act	NadD block	SKN-1 block	GRIN3A LBD mod	esBAF inh	Vif imaging
COc1ccc(C(=O)COC(=O)/C=C/c2ccc(S(=O)(=O)Nc3cccc(S(N)(=O)=O)c3)cc2)cc1	0.1	19.3	-17.5	11.1*	10.0	11.9
Cc1c(C)n(CC(O)CN2CCCCC2)c2ccccc12 (stereo not given)	-2.4	-3.1	-11.2	1.9	-7.2	0.0
O=C(Nc1ccc(OC(F)(F)F)cc1)Nc1cccc([N+](=O)[O-])c1	-10.9	-12.7	21.5	13.0*	.	-20.0
Cc1nc2c(C(=O)NCCC(C)C)c[nH]n2c(=O)c1Cc1ccccc1F	-3.8	29.5*	7.2	-28.4	-8.6	.
Cc1[nH]c2ccccc2c1/C=N/NC(=O)C1CC1(c1ccccc1)c1ccccc1 (stereo not given)	-3.0	17.9	16.2	12.0*	.	-0.8
COc1ccc(S(=O)(=O)N2CCCCCC2)cc1C(=O)OCC(=O)NC(N)=O	0.4	-4.2	10.7	0.5	8.6	10.4
O=C(Nc1ccc(NC(=O)c2ccc(Cl)cc2Cl)cc1)c1cccs1	-0.7	6.7	4.0	-4.2	4.4	17.3
CN(C)CC(=O)N[C@H]1C=C[C@H](CC(=O)NCCN2CCCCC2)O[C@H]1CO	.	.	.	.	-3.6	.
Cc1nccc(-c2sc(-c3cccs3)nc2C)n1	3.0	-3.4	38.9*	0.9	27.2	15.1
COCC#Cc1cnc2c(c1)C(=O)N([C@@H](C)CO)C[C@H](C)[C@@H](CN(C)C(=O)c1cccc(F)c1)O2	.	.	.	.	-0.8	.
CCOC(=O)c1ccc(-c2ccc(C=O)o2)cc1	2.7	-4.1	-7.9	0.5	54.0*	-13.4
Cc1nc(CN(C)c2ncnc3ccc(-c4ccc5c(c4)OCO5)cc23)cs1	-2.1	1.6	2.7	.	43.2*	.
C[C@@H]1CN([C@H](C)CO)C(=O)c2cc(NC(=O)CCC(F)(F)F)ccc2O[C@@H]1CN(C)Cc1ccc(C(=O)O)cc1	.	.	.	.	-0.9	.
CN1c2ccc(-c3ccc(C#N)cc3)cc2[C@@H]2[C@@H](CCN2C(=O)c2cccc(F)c2)[C@H]1CO	.	.	.	.	-0.1	.
CCCc1ncc(C(O)c2cccc3ccccc23)n1C (stereo not given)	-5.2	-1.1	-20.2	11.6*	-0.2	2.6
CNC(=O)C[C@@H]1CC[C@@H]2[C@@H](COc3ccc(NC(=O)c4ccccc4F)cc3C(=O)N2C)O1	.	.	.	.	2.7	.
Cc1ccc2[nH]cc(C(=O)CN3CCN(C)CC3)c2c1	1.0	-10.3	2.4	0.5	-1.4	18.9
N#Cc1ccccc1NC(=O)COc1ccc2c(c1)OCO2	4.1	1.8	14.3	-3.8	67.5*	11.0
COc1ccc(OC)c(NC(=O)CSCC(=O)O)c1	-2.0	1.0	-3.5	-0.9	-3.2	5.4
CN(CCO)c1ccc(C=NNc2ccc([N+](=O)[O-])cc2S(=O)(=O)Nc2ccccc2C(=O)O)cc1	-0.8	16.6	17.7	26.5*	-7.8	.
COc1ccc(/C=N\NC(=O)c2ccc([N+](=O)[O-])cc2)cc1COc1c(F)c(F)cc(F)c1F	-0.2	11.3	6.5	4.6	.	-0.7
CC(C)C(=O)NNc1nc2ccccc2s1	3.4	2.9	14.1	-1.0	92.1*	-1.0
Cc1cccc(OCC(=O)Nc2ccc3oc(=O)ccc3c2)c1C	-2.7	-2.5	-8.0	13.5*	-3.2	3.4
Cc1noc(C)c1S(=O)(=O)N(C)C[C@H]1Oc2ccc(NC(=O)Cn3cnnn3)cc2CC(=O)N([C@H](C)CO)C[C@H]1C	.	.	.	.	-0.4	.
COc1ccccc1NC(=O)c1ccc2[nH]c(C)c(C)c2c1	3.1	-9.3	3.9	19.6*	66.4*	-5.7
SMILES	SMARCA2 act	NadD block	SKN-1 block	GRIN3A LBD mod	esBAF inh	Vif imaging
C[C@@H]1CN([C@@H](C)CO)C(=O)c2cc(/C=C/c3ccccc3)cnc2O[C@H]1CN(C)C(=O)c1cnccn1	.	.	.	.	3.6	.
COc1ccc(OC)c(N)c1	-0.7	4.6	68.6	-5.3	.	-4.9
COc1cccc(COC(=O)c2cc(S(=O)(=O)N3CCCCC3)ccc2N2CCOCC2)c1OC	1.3	-5.7	5.2	19.5*	3.4	-19.6
COc1cc2c(cc1NC(=O)CSc1nnc(-c3ccccc3F)n1-c1ccc(C)cc1)oc1ccccc12	-3.3	.	.	.	.	.
Cn1nc(-c2ccc(Cl)cc2)cc1NC(=O)Nc1ccccc1	6.6	-9.0	2.6	25.6*	?	-1.0
O=C(C[C@H]1CC[C@@H]2[C@H](COC[C@H](O)CN2Cc2cccc(Cl)c2)O1)NCC1CCCCC1	.	.	.	.	2.1	.
O=C(CCl)N=c1sccn1Cc1ccccc1Cl	-12.7	5.8	2.5	-1.6	.	0.9
CCOC(=O)c1c(C)[nH]c(C(=O)COC(=O)c2oc3ccc(OC)cc3c2C)c1C	6.9	-0.3	36.7*	0.8	6.2	3.8
COc1ccccc1Nc1ccc(NC(=O)c2cccc([N+](=O)[O-])c2C)cc1	-1.9	-0.5	8.0	19.1*	32.6	-6.5
COc1ccc(/C=N/NC(=O)c2ccc3ccccc3c2)cc1OS(=O)(=O)c1ccc(NC(C)=O)cc1	-2.1	24.7	5.3	28.0*	-6.3	-4.3
COc1cc2c(cc1NC(=S)Nc1ccccc1C)oc1ccccc12	-0.2	-2.0	25.4	0.2	.	-0.1
COC(=O)C[C@@H]1CC[C@@H]2[C@@H](COc3ccc(NC(=O)c4ccccc4OC)cc3C(=O)N2C)O1	.	.	.	.	-2.7	.
Cc1ccc(CNS(=O)(=O)c2ccc3c(c2)OCCO3)cc1	-1.4	-7.2	12.2	15.9*	.	-2.3
CC(C)(C)C(=O)NCCN1CCN(C(=O)C(C)(C)C)CC1	-0.8	2.9	12.5	673.0*	-4.3	3.5

Source: PubChem BioAssay (several laboratories)
